The list is not random: actives were taken first. Their share in the collection is about 8%.
SARS PLP yeast – inhibitors of SARS-CoV papain-like protease in yeast; 0.19% of 330,000 active; Potency, µM (series often up to 32.9 µM), without a hit: at the highest dose activity, positive = growth rescue, hits mostly activators; S. cerevisiae expressing SARS-CoV PLpro, growth rescue; AID 485353; calls by dose curve; also: potency is read from the fitted curve at half-maximal effect; 0% is about no effect; nearly all actives have a fitted effect of over 55% in size
FMDV inh – antivirals against foot and mouth disease virus; FMDV antiviral cell-based qHTS; Potency, µM (highest dose often 57.9 µM), for the others: top-dose activity change, negative = inhibition, actives largely listed as inhibitors; 1.2% of 410,000 active; AID 1159524; calls by dose curve; tested in HEK293T cells; also: read-out not given here; potency is read from the fitted curve at half-maximal effect; % is scaled to controls: 0 for no effect and ±100 for the full control effect; nearly all actives have a fitted effect of over 45% in size
MARV entry inh – Marburg virus entry inhibition. 1.8% of 300,000 active. Potency, µM (highest dose often 37.8 µM), for the others: at the top dose activity change, negative = inhibition, actives largely listed as inhibitors. Marburg virus pseudotyped entry inhibition, cell reporter; calls by dose curve; tested in HEK293 cells; also: potency is read from the fitted curve at half-maximal effect; % is scaled to controls: 0 for no effect and ±100 for the full control effect
LASV entry inh – Lassa virus entry inhibition | Lassa virus pseudotype entry inhibition, cell reporter | Potency, µM (series often up to 37.9 µM), inactives show at the highest dose activity change, negative = inhibition, usual class: inhibitors | 1.2% of 300,000 active; calls by dose curve; tested in HEK293 cells; also: potency is read from the fitted curve at half-maximal effect; % is scaled to controls: 0 for no effect and ±100 for the full control effect; nearly all actives have a fitted effect of over 50% in size
HCV inhibitor – HCV inhibition; Huh7.5.1 HCVcc-Cre infection, luciferase reporter, 44 h; 3.4% of 340,000 active; Potency, µM (highest dose often 41.8 µM), for the others: top-dose activity change, negative = inhibition, actives largely listed as inhibitors; active = well fitted inhibition curve with a large enough effect; inconclusive = small, poorly fitted or top-dose-only effect, or another doubt; inactive = no such curve, though single readings can be large or run the other way; also: potency is read from the fitted curve at half-maximal effect; % is scaled to controls: 0 for no effect and ±100 for the full control effect
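Seed cells (1,000/well) for 4 h; treat with compound and infect with HCVcc-Cre, moi about 0.5. Incubate 44 h, then detect luciferase activity.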
HCMV inh – human cytomegalovirus inhibition; HFF cells, HCMV-luciferase reporter, 72 h; active compounds read low; activity change, negative = inhibition, % at 57.5 µM; 4.5% of 410,000 active; in the data active = activity change below about -60%; inconclusive = no clear call, values can overlap the other calls; inactive = above about -39%; also: % is scaled to controls: 0 for no effect and ±100 for the full control effect
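HFF cells seeded 16 h at 37C, treated with compounds, infected with luciferase-reporter HCMV at MOI 1 PFU/cell; luciferase read at 72 h post infection, normalized to buffer-only and Salinomycin controls.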
The depositor's hits bear a star; u = inconclusive; x = not tested or not shown; [ ] = another dose, or the depositor's remark.

SMILES	SARS PLP yeast	FMDV inh	MARV entry inh	LASV entry inh	HCV inhibitor	HCMV inh
CC1=C(c2ccc(C(C)C)cc2)S(=O)(=O)N=C1N1CCC(C(=O)NCc2ccc(C)o2)CC1	x	-20%	x	1%[46.1 µM]	x	16
COc1cc(/C=N/Nc2nc(Nc3ccccc3)nc(N3CCOCC3)n2)ccc1OC(=O)c1ccco1	-1%	-5%	2.1µM*	u	u	35
CC1=C[S+](=O)([O-])CC1SC1=NC2C=CC=CC2=N1 (stereo not drawn)	x	x	-15%	x	x	x
COC(=O)c1ccc2nc(-c3ccco3)c(Cc3ccccc3OC)n2c1	x	x	x	x	x	9
O=C(Nc1ccc2c(c1)N(S(=O)(=O)c1cccs1)CCC2)c1c(F)cccc1Cl	-2%	3%	u	u	14µM*	-27
CCCN1CCN(CCCNC(=O)c2cc3c(s2)-c2ccccc2OC3)CC1	2%	0%	u	x	10µM*	-23
CC(=O)Oc1ccc(-c2csnn2)cc1	1%	-13%	-3%	7%	1%	u
COc1nnc(-c2ccc(N3CCCCC3)c(NC(=O)c3ccccc3Cl)c2)c2ccccc12	x	u	u	u	x	-99*
Cc1ccc(C)c(NC(=S)/C(=C(\[O-])c2ccc(OC(F)F)cc2)[n+]2ccccc2)c1	1%	5%	1%[46.1 µM]	1%[46.1 µM]	20%	14
COc1ccc(N(CC(=O)Nc2ccc3c(c2)OCCO3)S(=O)(=O)c2cccc(C)c2)cc1	5%	-7%	u	u	u	-77*
Cc1ccc(S(=O)(=O)Nc2ccc(NC(=O)c3c(F)c(F)c(F)c(F)c3F)cc2)cc1	0%	-14%	x	x	13µM*	-27
COc1cc(/C=N/Nc2snc(SC)c2C#N)cc(OC)c1OC	5%	u	1.6µM*	1.3µM*	u	-86*
CCOc1ccc(NC(=O)N(Cc2cn(CC)c3ccccc23)C2CCCCCC2)cc1	x	38%	u	u	x	-87*
Cc1cc(C)n2nc(C(=O)NCC3Cc4cccc(-c5ccc(S(C)(=O)=O)cc5)c4O3)cc2n1 (stereo not drawn)	x	34%	x	x	x	x
Nc1nc(-c2ccc(Oc3ccccc3)cc2)cs1	-28%	22%	x	x	10µM*	25
CCC(=O)N1CCc2cc(Br)cc(S(=O)(=O)N3CCC(C(=O)N(CC)CC)CC3)c21	x	12%	1%[46.1 µM]	1%[46.1 µM]	x	-1
O=C(CSc1nnc(-c2cccnc2)n1Cc1ccco1)Nc1nc(-c2ccc(F)cc2)cs1	6%	20µM*	u	-7%	25µM*	-74*
Cc1nc(C)n(CC(=O)NCC2Cc3cc(-c4cccc(OC(F)(F)F)c4)ccc3O2)n1 (stereo not drawn)	x	-21%	x	x	x	x
CC(=O)Nc1cccc(CNCc2cccc(NC(C)=O)c2)c1	1%	-2%	x	x	-3%	20
CCCC(=O)N1CCN(c2nc(CC(C)C)c3c(c2C#N)CCC3)CC1	-10%	u	u	13µM*	u	u
CCc1ccc(N(CC(=O)Nc2ccc(NC(C)=O)cc2)S(=O)(=O)c2ccccc2)cc1	-1%	-1%	-20%	u	-21%	-61*
COc1ccc(-c2nn(-c3ccccc3)cc2/C=N/O)cc1OC	-2%	-6%	x	x	u	-21
COc1ccc(C(=O)/C=C/c2ccc(O)cc2)c(O)c1C/C=C(\C)CCC=C(C)C	3%	u	x	x	u	-105*
COc1ccccc1NS(=O)(=O)c1ccc(NC(=O)N2CCCCC2)cc1	-5%	-13%	-18%	-6%	x	39
O=C(Cn1nc(C(=O)O)c2ccccc2c1=O)Nc1cc(S(=O)(=O)N2CCOCC2)ccc1Cl	-3%	u	18%[46.1 µM]	-7%[46.1 µM]	8%	28
SMILES	SARS PLP yeast	FMDV inh	MARV entry inh	LASV entry inh	HCV inhibitor	HCMV inh
Cc1ccc(N2C(=O)N(CC(=O)Nc3ccc(C)c(C)c3[N+](=O)[O-])C(=O)C2C)cc1 (stereo not drawn)	-1%	-8%	-18%[46.1 µM]	11%	-1%	-12
Cc1occc1C(=O)N/N=C/C=C/c1ccccc1	-1%	20%	u	u	-21%	-24
Cc1ccccc1NC(=O)c1c(NC(=O)C(F)(F)F)sc2c1CCCCC2	x	u	x	u	x	-102*
COc1ccccc1NC(=O)CN1CCN(CC(=O)Nc2ccc(F)cc2)CC1	3%	-12%	-19%	2%	u	15
COC(=O)c1cccc(Nc2nc(-c3cccnc3)nc3ccccc23)c1	-1%	u	u	-15%[46.1 µM]	7.1µM*	-9
Cc1[nH]c2ccc(-c3nnc(SCC(=O)c4ccccc4F)o3)cc2c1C	-4%	-1%	u	8.9µM*	u	-3
COc1ccccc1-c1ccnc(-n2ncc(C(=O)NCc3ccncc3)c2C)n1	x	-7%	x	x	x	x
COc1ccc(N2CCOCC2)c(NC(=O)c2ccc(Br)o2)c1	-2%	u	u	-4%	x	-81*
C=CCNc1nc(-c2ccccn2)nnc1-c1ccccc1	-34%	-10%	u	u	u	-103*
CN1CC[C@@]2(CCCN(S(=O)(=O)c3ccccc3)C2)C1	x	-6%	x	x	x	x
CCn1c2ccccc2c2cc(CN3CCOc4ccc(C(O)c5cccnc5)cc4C3)ccc21 (stereo not drawn)	x	-20%	x	x	x	x
COc1ccc(CN2C(=O)C(C)N(C(=O)c3c(F)cccc3F)c3ccccc32)cc1 (stereo not drawn)	-5%	35µM*	x	x	u	u
COc1ccc(NC(=O)c2nn(C34CC5CC(CC(C5)C3)C4)cc2[N+](=O)[O-])cc1	6%	-15%	u	u	11%	15
COc1ccc(C)cc1NC(=O)c1cc(S(=O)(=O)NC2CCCCCC2)ccc1F	x	46%	x	-3%[46.1 µM]	x	-34
O=C(Cc1nnc(NC(=O)Nc2ccc(Cl)cc2)s1)NCc1ccccc1	u	-21%	6%	1%	13%	-13
CC(=O)N1c2ccc(S(=O)(=O)N3CCC(C(=O)NC4CCCCC4)CC3)cc2CC1C (stereo not drawn)	-3%	-14%	u	-2%[46.1 µM]	20%	-36
COc1ccc(C(=O)n2cc(C(=O)c3cc(C)ccc3O)cn2)cc1	-3%	-12%	u	26%	8%	-67*
CC(C)(C)c1ccc(C(=O)Nc2cccc(C(=O)N3CCOCC3)c2)cc1	2%	-20%	x	x	5.6µM*	u
Cc1cccn2c(=O)c3cc(C(=O)Nc4ccc(Cl)c(Cl)c4)sc3nc12	x	-23%	u	2%[46.1 µM]	x	-17
CCCN(c1ccccc1CC)S(=O)(=O)c1ccc2c(c1)CC(C)N2C(=O)C1CC1 (stereo not drawn)	x	u	x	u	x	-93*
O=c1cc(CSc2nnc(COc3ccccc3)o2)c2ccccc2[nH]1	0%	-24%	u	23µM*	12%	2
COCC(C)NC(=O)C1=CC(c2ccc3c(c2)OCO3)=NS(=O)(=O)N1C (stereo not drawn)	x	14%	5%[46.1 µM]	-11%[46.1 µM]	x	10
COc1ccc2c(c1OC)C(=O)OC2Nc1nc(-c2ccc([N+](=O)[O-])cc2)cs1 (stereo not drawn)	-2%	13%	17%[46.1 µM]	16%[46.1 µM]	-9%	19

Compound activity as filed in PubChem.
